The results in this text go back to ChEMBL document CHEMBL1961873, “Compounds: GSK PKIS; Assays: Nanosyn kinase panel” (2012).

For assay [1], the target named is Mitogen-activated protein kinase 3 (Homo sapiens) (UniProt P27361). The settings on record: at 1 µM.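 Note: values are mean percent inhibition of MAPK3.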
In assay [2] the target is SRSF protein kinase 3 (Homo sapiens) (UniProt Q9UPE1). As to conditions: at 0.1 µM.
Assay [3] shares this target. The settings on record: at 1 µM.
Assay [4] addresses Mitogen-activated protein kinase 14 (Homo sapiens) (UniProt Q16539). The settings on record: at 0.1 µM.
For assay [5] the target is unchanged. As to conditions: at 1 µM.
For assay [6], the target named is Mitogen-activated protein kinase 11 (Homo sapiens) (UniProt Q15759). As to conditions: at 0.1 µM.
Mitogen-activated protein kinase 11 (Homo sapiens), sequence (Q15759 whole entry): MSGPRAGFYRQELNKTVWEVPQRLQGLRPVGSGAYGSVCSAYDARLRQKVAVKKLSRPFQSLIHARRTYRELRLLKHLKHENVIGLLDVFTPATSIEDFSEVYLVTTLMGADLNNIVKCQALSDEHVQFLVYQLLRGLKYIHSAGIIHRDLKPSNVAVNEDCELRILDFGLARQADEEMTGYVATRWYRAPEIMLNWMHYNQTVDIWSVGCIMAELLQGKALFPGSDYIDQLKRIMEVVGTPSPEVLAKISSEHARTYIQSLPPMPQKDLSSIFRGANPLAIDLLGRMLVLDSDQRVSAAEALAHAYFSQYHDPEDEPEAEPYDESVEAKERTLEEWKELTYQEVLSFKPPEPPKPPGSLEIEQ
Assay [7] shares this target. The settings on record: at 1 µM.
Assay [8] addresses T1, Mitogen-activated protein kinase 13 (Homo sapiens) (UniProt O15264).
T1 sequence (whole entry): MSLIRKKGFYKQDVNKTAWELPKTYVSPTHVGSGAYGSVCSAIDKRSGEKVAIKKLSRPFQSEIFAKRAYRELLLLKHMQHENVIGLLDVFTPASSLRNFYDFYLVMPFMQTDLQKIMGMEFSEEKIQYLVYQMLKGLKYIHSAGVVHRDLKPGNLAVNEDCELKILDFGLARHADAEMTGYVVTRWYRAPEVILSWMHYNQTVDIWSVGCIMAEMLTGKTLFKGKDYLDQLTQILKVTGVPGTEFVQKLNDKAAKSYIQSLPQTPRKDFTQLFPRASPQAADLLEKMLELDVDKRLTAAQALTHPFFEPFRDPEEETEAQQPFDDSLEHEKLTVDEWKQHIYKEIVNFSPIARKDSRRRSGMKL
As to conditions: at 0.1 µM.

Assay [9] deals with T1, Mitogen-activated protein kinase 13 (Homo sapiens). The settings on record: at 1 µM.
For assay [10], the target named is T2, Mitogen-activated protein kinase 12 (Homo sapiens) (UniProt P53778).
T2 sequence (whole entry): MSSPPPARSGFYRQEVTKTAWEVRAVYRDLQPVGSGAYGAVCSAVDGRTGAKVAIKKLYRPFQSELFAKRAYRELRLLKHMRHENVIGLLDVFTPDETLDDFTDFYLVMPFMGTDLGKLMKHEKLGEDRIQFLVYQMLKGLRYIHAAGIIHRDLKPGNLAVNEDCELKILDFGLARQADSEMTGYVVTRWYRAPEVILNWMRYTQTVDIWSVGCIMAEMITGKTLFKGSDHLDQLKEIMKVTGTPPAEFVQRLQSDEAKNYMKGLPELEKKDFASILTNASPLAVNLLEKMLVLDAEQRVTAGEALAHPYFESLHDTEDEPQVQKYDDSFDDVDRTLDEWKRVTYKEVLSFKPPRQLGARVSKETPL
The settings on record: at 0.1 µM.

Assay [11] has as its target T2, Mitogen-activated protein kinase 12 (Homo sapiens). The settings on record: at 1 µM.
The target of assay [12] is SRSF protein kinase 1 (Homo sapiens) (UniProt Q96SB4). As to conditions: at 0.1 µM.
SRSF protein kinase 1 (Homo sapiens), sequence (Q96SB4 whole entry): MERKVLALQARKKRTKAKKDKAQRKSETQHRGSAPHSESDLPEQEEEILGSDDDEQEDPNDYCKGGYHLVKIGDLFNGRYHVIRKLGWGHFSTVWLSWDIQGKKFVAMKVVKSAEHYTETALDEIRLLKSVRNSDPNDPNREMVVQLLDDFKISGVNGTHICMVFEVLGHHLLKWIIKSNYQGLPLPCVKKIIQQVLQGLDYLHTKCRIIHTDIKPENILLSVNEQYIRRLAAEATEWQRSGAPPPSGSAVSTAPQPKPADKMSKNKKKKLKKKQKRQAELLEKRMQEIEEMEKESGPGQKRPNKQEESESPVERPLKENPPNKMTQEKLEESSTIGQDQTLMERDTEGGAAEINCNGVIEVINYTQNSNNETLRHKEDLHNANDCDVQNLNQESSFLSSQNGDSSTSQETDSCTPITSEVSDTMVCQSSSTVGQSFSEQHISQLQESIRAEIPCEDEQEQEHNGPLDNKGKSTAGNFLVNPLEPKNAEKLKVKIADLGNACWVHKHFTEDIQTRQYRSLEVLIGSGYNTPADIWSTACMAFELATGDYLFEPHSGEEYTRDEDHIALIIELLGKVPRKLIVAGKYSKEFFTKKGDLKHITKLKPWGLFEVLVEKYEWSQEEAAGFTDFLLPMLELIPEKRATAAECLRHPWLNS
Assay [13] has the same target. As to conditions: at 1 µM.
Assay [14] addresses Phosphatidylinositol 4,5-bisphosphate 3-kinase catalytic subunit alpha isoform (Homo sapiens) (UniProt P42336). The settings on record: at 0.1 µM.
The target is the same in assay [15]. As to conditions: at 1 µM.
Assay [16] addresses T3, Phosphatidylinositol 4,5-bisphosphate 3-kinase catalytic subunit delta isoform (Homo sapiens) (UniProt O00329).
T3 sequence (whole entry): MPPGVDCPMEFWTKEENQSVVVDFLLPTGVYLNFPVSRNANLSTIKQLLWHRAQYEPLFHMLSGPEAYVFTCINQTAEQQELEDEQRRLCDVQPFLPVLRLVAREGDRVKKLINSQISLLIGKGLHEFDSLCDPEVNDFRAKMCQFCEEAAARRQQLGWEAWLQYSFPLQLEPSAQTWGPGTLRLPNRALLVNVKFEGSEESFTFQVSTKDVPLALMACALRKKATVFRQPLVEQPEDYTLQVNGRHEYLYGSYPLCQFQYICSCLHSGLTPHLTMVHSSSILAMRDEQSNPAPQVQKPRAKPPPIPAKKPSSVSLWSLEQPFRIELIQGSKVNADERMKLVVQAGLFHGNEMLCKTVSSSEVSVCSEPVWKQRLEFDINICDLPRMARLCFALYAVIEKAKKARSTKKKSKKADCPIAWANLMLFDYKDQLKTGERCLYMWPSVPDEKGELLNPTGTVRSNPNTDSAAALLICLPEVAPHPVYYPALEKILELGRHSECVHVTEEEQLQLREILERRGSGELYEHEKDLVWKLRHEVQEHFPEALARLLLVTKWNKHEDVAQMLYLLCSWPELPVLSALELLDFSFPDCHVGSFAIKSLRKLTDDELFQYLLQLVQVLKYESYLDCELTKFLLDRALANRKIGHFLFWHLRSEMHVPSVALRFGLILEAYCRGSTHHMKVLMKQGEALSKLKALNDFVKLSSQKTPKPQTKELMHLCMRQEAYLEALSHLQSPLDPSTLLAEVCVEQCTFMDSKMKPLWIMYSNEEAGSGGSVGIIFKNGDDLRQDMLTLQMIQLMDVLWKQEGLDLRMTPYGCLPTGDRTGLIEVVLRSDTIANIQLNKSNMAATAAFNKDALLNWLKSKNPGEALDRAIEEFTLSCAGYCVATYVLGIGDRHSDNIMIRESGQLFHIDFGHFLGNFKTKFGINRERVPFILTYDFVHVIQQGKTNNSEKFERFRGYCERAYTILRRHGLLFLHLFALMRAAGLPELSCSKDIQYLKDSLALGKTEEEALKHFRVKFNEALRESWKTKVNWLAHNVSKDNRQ
As to conditions: at 0.1 µM.

Assay [17] addresses T3, Phosphatidylinositol 4,5-bisphosphate 3-kinase catalytic subunit delta isoform (Homo sapiens). The settings on record: at 1 µM.
The target of assay [18] is Phosphatidylinositol 4-kinase beta (Homo sapiens) (UniProt Q9UBF8). The settings on record: at 0.1 µM.
Phosphatidylinositol 4-kinase beta (Homo sapiens), sequence (Q9UBF8 2-816 limits assumed): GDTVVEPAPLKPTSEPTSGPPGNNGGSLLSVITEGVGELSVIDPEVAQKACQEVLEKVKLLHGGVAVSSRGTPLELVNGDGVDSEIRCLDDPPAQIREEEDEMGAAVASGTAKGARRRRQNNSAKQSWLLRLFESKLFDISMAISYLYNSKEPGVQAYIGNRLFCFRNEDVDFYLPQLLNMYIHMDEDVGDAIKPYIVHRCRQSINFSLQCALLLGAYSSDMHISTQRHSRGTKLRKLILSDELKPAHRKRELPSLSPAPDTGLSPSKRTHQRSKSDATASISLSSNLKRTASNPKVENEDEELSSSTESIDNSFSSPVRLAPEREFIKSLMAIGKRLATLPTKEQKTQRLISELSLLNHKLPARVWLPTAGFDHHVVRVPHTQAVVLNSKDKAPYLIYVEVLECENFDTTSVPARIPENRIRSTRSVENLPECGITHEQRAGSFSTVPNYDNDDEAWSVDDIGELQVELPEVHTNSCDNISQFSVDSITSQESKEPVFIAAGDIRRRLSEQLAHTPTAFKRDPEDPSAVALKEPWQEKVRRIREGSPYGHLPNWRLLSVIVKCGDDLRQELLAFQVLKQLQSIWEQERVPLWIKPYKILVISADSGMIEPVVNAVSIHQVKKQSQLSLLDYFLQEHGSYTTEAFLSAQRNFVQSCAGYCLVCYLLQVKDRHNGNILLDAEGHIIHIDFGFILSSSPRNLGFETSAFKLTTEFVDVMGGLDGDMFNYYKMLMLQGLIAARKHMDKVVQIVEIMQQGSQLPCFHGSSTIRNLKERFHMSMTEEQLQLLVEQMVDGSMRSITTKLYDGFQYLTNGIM
Assay [19] has the same target. The settings on record: at 1 µM.
The target of assay [20] is Sphingosine kinase 1 (Homo sapiens) (UniProt Q9NYA1). The settings on record: at 0.1 µM.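 Note: mean percent inhibition of SPHK1 activity, measured within the GSK PKIS screening panel.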
Sphingosine kinase 1 (Homo sapiens), sequence (Q9NYA1 whole entry): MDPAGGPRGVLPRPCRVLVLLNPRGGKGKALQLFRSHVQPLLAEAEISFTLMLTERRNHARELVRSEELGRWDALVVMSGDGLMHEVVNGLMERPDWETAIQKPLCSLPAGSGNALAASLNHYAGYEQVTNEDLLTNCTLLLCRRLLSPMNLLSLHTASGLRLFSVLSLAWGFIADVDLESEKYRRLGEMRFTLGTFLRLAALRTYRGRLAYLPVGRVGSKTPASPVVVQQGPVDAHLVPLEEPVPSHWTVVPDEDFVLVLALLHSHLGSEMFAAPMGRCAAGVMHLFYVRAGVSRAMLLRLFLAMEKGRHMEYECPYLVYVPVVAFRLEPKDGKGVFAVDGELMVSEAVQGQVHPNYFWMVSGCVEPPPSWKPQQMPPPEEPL

Mitogen-activated protein kinase 14 (Homo sapiens), sequence (Q16539 whole entry): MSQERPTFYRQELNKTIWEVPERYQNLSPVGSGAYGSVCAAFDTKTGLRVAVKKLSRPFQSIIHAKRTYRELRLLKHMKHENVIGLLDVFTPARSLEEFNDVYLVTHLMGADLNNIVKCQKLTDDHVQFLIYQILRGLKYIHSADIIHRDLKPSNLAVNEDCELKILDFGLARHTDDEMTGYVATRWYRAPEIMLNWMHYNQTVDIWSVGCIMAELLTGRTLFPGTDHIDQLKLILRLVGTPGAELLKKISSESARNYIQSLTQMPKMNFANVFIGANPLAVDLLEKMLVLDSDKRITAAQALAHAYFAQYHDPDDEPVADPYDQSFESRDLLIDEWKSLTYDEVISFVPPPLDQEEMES
Phosphatidylinositol 4,5-bisphosphate 3-kinase catalytic subunit alpha isoform (Homo sapiens), sequence (P42336 whole entry, canonical isoform): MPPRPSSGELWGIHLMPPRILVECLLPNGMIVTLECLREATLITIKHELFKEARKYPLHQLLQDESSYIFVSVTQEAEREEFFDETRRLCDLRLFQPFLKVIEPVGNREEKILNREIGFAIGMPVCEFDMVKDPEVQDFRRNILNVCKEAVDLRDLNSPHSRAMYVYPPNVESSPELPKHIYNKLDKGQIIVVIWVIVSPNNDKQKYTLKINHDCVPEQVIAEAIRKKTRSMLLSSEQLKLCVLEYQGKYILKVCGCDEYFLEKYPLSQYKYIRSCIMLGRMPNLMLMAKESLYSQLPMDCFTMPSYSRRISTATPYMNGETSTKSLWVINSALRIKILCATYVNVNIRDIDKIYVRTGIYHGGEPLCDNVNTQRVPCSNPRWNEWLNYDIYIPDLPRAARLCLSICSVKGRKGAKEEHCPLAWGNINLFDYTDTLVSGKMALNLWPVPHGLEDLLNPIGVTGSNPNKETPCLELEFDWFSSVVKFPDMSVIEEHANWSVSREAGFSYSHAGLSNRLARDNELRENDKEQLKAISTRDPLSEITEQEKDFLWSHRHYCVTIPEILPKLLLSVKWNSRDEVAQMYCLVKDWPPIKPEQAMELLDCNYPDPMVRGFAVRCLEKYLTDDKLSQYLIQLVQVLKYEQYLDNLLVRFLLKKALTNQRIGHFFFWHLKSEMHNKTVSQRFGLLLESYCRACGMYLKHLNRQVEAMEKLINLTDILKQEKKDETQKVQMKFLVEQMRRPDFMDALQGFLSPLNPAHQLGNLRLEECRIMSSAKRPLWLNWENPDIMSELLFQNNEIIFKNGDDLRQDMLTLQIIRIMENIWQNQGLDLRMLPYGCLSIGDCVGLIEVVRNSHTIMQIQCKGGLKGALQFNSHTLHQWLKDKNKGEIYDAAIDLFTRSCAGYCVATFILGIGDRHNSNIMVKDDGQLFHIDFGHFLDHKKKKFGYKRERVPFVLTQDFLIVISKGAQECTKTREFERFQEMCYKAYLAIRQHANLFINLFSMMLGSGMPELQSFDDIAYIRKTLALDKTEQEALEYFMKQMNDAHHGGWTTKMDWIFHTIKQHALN
Mitogen-activated protein kinase 3 (Homo sapiens), sequence (P27361 whole entry): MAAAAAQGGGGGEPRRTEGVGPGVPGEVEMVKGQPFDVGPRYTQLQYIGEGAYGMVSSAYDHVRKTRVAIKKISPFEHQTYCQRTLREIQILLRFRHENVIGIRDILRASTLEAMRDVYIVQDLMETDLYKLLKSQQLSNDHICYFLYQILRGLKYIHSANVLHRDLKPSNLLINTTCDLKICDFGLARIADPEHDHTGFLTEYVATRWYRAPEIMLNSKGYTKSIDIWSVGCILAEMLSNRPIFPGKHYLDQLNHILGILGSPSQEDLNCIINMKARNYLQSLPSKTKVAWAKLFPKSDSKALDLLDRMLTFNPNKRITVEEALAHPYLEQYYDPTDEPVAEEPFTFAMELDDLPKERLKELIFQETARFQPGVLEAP
SRSF protein kinase 3 (Homo sapiens), sequence (Q9UPE1 whole entry): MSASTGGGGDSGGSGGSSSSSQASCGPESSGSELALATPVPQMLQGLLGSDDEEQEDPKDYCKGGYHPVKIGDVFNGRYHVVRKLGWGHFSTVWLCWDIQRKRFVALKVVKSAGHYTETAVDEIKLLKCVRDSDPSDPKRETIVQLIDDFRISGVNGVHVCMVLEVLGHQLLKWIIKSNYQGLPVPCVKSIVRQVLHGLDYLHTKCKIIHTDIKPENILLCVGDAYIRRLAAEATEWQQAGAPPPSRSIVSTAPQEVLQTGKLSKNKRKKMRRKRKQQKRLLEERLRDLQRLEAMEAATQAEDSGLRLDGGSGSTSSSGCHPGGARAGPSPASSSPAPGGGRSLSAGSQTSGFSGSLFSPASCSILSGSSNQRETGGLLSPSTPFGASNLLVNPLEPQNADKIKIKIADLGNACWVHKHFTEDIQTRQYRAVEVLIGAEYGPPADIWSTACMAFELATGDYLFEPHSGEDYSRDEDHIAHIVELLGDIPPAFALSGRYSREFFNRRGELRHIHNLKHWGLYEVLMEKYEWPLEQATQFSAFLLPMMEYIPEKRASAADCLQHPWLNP

By inhibition is commonly meant the relative decrease from the control value, in per cent. In the case of `CN1CCC(n2cnc(-c3ccc(F)cc3)c2-c2ccnc(Nc3ccccc3)n2)CC1`, the inhibition in assay [1] was 6.33%; in [2] it was 0.1%; in assay [3], -0.07%; in assay [4] it was 84.1%; in assay [5], 90.8%; in [6], 50.7%. Moreover, the inhibition in [7] is 81.4%; in [8], 3.08%; in [9], 22.5%; in assay [10] it was 3.56%; in assay [11], 9.03%; in assay [12], -1.25%. The inhibition in [13] is -1.27%; in assay [14] it was 1.36%; in [15], 1.8%; in assay [16] it was -0.07%; in assay [17] it was 4.79%; in assay [18] it was -0.93%. For the same molecule, the inhibition in assay [19] was found to be 1.36%; in assay [20] it was 1.77%.

Consider `N#Cc1c(NC(=O)c2ccc(F)cc2)sc2c1CCCC2`, for which the inhibition was -0.36% in [1]; -1.54% in assay [2]; 0.88% in assay [3]; -0.55% in assay [4]; 3.42% in assay [5]; 1.36% in assay [6]. Also, the inhibition in assay [7] is -0.91%; in assay [8], -0.62%; in assay [9], 0.84%; in assay [10], 0.35%; in [11], 0.08%; in [12], -1.47%. Also, the inhibition in assay [13] is -1.93%; in assay [14] it was 1.06%; in assay [15], 0.48%; in assay [16], 1.32%; in assay [17], -1.48%; in [18] it was -4.06%. The results for the inhibition in [19] and in [20] were 1.29% and -0.62%, respectively.

`CC(C)COC(=O)c1ccc2c(c1)/C(=C/Nc1ccc(S(N)(=O)=O)cc1)C(=O)N2`: the inhibition in assay [1] was 13.5%; in assay [2] it was -1.27%; in assay [3] it was -1.97%; in [4], -0.94%; in assay [5], -2.21%; in assay [6], -0.49%. Also, the inhibition in [7] was 7.86%; in [8] it was -1%; in assay [9], 1.38%; in assay [10] it was 0.22%; in [11], -0.52%; in [12], -0.82%. The inhibition in assay [13] is -1.99%; in assay [14] it was 3.8%; in [15] it was -1.43%; in assay [16], 0.18%; in assay [17], 2.64%; in assay [18], 4.22%. Further, the inhibition in [19] is -2.78%; in assay [20], 2.57%.

Regarding `CC(=O)Nc1cccc(C#Cc2cncnc2Nc2ccc(OCc3cccc(F)c3)c(Cl)c2)c1`, the inhibition in assay [1] is 3.68%; in [2] it was 1.32%; in assay [3], -0.25%; in [4], 3.3%; in assay [5] it was 5.63%; in assay [6], 0.27%. In addition, the inhibition was 1.34% in [7]; 2.42% in assay [8]; 2.73% in [9]; 0.58% in assay [10]; 1.97% in assay [11]; -1.41% in assay [12]. In addition, the inhibition in assay [13] is -3.44%; in [14], 1.85%; in assay [15], 1.66%; in [16] it was 2.58%; in [17], 0.8%; in assay [18], -0.32%. The inhibition in [19] is -1.07%; in assay [20], -0.47%.

As for `CCn1c(-c2nonc2N)nc2ccccc21`, the inhibition was 1.82% in [1]; 2.33% in assay [2]; 1.24% in assay [3]; 1.01% in [4]; 4.34% in assay [5]; 3.58% in [6]. Further, the inhibition in assay [7] is 4.06%; in assay [8], 2.36%; in assay [9], 3.3%; in assay [10] it was 0.66%; in assay [11] it was 1.22%; in assay [12] it was -2.61%. Also, the inhibition is -2.83% in [13]; 3.75% in [14]; 1.82% in [15]; 3.37% in [16]; 3.25% in [17]; 7.06% in [18]. For the same molecule, the values for the inhibition in assay [19] and in [20] were 0.95% and 0.28%, respectively.

With `CCc1nn2ncccc2c1-c1ccnc(NC2CC2)n1`, the inhibition is 4.9% in assay [1]; -0.73% in [2]; -0.47% in assay [3]; 4.19% in [4]; 7.08% in assay [5]; 5.64% in assay [6]. For the same molecule, the inhibition in assay [7] is 7.82%; in [8], 3.24%; in assay [9], 3.22%; in assay [10], 2.35%; in [11] it was 3.05%; in assay [12], -1.37%. Besides, the inhibition is -0.37% in assay [13]; 1.28% in [14]; 1.26% in assay [15]; 0.07% in assay [16]; 0.87% in assay [17]; 5.11% in assay [18]. In addition, the inhibition in assay [19] was 8.09%; in assay [20] it was -2.72%.

Take `COc1ccc(-c2nn3ncccc3c2-c2ccnc(Nc3ccc4c(c3)OCCO4)n2)cc1`: the inhibition in assay [1] is 1.27%; in [2], -1.29%; in [3] it was -0.23%; in [4], 68.9%; in assay [5], 87%; in assay [6], 48.6%. Further, the inhibition in assay [7] is 75.4%; in [8], 0.57%; in [9], -1.08%; in assay [10], 0.47%; in [11], 1.16%; in assay [12], -0.82%. Moreover, the inhibition in [13] was -2.72%; in [14] it was 2.37%; in assay [15] it was 3.63%; in [16], 2.13%; in [17], 5.91%; in [18] it was -2.82%. In addition, the inhibition in assay [19] was -1.12%; in [20], -0.35%.

As for `CC1=C(C(=O)Nc2cc(Cl)c3[nH]ncc3c2)C(c2ccc(C(F)(F)F)cc2)CC(=O)N1` (stereo not given), the inhibition was 21.8% in assay [1]; -1.32% in assay [2]; -2.71% in assay [3]; -3.41% in assay [4]; 6.81% in assay [5]; 1.37% in assay [6]. Moreover, the inhibition in [7] was 2.31%; in [8], 0.32%; in assay [9], 4.12%; in [10], 2.56%; in assay [11], 2.49%; in assay [12] it was -1.04%. The inhibition in [13] is -1.39%; in assay [14] it was 2.86%; in assay [15] it was 6.37%; in assay [16], 1.38%; in assay [17], 4.61%; in assay [18], 3.72%. Moreover, the inhibition in [19] was 1.77%; in [20], 6.22%.
